Measured values reported in the supplement of paper PMC10849652.
Targets with a hit are over-represented here; the source holds about 8,800 in all. About 0.5% of all pairs of compound and target were hits.

Compound: CCn1c(C(=O)N(C2CC2)C2CC2)cc2c3c(ncn3C)c(Nc3cc(C)n(C)n3)nc21
Assay: log2 fold change, soluble protein after heating vs DMSO (PISA); higher = thermal stabilisation; K562 lysate, 10 uM; active = over 0.2 and 3.5 SD of the protein, either way, in both replicates (recomputed)
How it was run: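 The values are log-two fold changes in thermal stability compared with solvent controls and come from duplicates. They were obtained by TMTpro 16plex LC-MS/MS, with channel sums equalised, on the supernatant after 21,000xg for 90 min. That supernatant came from crude K562 extract at 1 mg/mL protein treated with 10 μM compound for 30 min, heated for 3 min across 48°C-58°C, pooled and brought to 0.5% NP-40 at 4°C.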

Chain of UniProt Q9H6K1 (Q9H6K1 whole entry, looked up): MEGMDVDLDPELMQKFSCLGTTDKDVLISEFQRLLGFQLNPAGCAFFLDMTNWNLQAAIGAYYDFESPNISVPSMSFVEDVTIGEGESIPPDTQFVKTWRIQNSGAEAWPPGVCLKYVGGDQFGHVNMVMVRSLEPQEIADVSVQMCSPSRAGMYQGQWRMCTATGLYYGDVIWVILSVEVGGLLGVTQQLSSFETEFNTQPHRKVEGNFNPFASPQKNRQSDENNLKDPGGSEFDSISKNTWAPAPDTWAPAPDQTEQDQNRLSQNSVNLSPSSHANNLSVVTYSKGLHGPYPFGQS
Chain of UniProt Q14527 (Q14527 whole entry, looked up): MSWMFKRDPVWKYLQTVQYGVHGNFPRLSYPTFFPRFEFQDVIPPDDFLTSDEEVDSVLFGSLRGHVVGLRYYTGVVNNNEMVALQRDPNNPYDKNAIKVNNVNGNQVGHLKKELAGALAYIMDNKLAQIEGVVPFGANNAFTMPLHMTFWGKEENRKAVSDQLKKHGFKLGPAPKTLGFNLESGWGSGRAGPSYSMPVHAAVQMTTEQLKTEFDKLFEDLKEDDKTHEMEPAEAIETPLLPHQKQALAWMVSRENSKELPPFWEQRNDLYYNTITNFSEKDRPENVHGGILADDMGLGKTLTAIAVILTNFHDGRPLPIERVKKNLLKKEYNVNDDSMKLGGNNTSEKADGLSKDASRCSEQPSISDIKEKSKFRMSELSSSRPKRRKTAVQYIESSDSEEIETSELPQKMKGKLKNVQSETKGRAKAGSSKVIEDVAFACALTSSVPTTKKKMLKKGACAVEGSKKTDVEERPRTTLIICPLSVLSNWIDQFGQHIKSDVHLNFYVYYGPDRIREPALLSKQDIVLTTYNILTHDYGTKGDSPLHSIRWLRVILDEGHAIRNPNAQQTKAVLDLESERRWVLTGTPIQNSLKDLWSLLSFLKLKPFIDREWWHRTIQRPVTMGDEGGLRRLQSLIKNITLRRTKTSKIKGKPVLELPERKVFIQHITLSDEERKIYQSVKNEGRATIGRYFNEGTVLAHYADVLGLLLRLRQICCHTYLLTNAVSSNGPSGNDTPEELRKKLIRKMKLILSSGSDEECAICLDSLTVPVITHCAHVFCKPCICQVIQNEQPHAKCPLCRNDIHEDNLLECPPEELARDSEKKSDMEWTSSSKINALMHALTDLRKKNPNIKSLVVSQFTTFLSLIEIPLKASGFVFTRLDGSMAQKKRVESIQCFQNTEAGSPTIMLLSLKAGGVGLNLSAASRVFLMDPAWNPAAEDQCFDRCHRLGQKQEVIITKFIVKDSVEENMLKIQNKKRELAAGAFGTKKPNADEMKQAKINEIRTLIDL
Chain of UniProt Q03013 (Q03013 whole entry, looked up): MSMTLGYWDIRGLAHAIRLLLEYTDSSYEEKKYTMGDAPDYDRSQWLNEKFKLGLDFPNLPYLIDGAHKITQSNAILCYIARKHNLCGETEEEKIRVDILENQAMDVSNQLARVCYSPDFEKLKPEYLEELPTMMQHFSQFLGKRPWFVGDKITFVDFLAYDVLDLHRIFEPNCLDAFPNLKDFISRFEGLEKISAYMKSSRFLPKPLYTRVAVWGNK
Chain of UniProt Q49A26 (Q49A26 whole entry, looked up): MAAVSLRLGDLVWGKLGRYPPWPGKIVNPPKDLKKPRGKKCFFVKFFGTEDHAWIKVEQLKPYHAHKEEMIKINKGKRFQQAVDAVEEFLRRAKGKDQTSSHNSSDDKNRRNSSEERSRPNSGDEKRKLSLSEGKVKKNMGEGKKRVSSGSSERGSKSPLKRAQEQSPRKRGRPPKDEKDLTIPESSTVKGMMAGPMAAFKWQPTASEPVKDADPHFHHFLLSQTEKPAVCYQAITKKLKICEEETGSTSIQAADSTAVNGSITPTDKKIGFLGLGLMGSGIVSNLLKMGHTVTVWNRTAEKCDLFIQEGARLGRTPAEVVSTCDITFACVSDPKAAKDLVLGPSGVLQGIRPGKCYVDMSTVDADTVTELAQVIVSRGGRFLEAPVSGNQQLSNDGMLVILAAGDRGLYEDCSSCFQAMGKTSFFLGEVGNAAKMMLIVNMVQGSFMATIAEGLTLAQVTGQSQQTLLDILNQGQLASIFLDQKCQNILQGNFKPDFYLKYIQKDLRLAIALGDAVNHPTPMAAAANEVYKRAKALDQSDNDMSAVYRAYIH
Chain of UniProt Q99871 (Q99871 whole entry, looked up): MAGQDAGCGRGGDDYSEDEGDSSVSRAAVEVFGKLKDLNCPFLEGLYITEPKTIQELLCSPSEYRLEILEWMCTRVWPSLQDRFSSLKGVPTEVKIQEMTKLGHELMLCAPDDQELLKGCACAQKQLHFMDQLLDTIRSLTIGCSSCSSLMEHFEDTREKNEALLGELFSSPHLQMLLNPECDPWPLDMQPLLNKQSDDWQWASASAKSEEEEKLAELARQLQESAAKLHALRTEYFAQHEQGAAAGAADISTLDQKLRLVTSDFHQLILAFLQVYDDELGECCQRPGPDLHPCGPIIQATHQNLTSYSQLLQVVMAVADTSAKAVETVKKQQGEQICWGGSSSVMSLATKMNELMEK
Chain of UniProt Q9NVR2 (Q9NVR2 whole entry, looked up): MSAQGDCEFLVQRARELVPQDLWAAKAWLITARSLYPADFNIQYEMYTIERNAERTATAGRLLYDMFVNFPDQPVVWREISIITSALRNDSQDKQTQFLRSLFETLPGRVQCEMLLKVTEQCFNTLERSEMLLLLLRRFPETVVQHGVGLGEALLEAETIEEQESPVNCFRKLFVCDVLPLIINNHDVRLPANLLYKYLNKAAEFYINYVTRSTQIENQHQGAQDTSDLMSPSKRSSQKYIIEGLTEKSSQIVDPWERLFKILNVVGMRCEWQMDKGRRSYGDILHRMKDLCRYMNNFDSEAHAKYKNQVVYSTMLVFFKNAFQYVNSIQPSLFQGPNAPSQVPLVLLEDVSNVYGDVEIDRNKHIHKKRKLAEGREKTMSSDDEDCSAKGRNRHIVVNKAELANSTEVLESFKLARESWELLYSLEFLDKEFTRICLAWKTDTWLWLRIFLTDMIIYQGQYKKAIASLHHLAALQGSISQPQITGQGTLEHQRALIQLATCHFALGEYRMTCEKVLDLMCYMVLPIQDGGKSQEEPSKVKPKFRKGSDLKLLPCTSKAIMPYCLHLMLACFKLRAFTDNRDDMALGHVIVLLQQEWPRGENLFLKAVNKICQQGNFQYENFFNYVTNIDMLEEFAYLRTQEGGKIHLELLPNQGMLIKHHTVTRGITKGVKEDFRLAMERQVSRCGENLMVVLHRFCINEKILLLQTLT
Chain of UniProt P04792 (P04792 whole entry, looked up): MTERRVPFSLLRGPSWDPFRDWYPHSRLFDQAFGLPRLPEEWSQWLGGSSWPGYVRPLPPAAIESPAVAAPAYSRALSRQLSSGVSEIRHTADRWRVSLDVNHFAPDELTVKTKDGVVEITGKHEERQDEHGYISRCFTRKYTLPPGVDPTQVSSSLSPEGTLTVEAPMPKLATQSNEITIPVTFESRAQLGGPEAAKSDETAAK
Chain of UniProt Q9UGL1 (Q9UGL1 whole entry, looked up): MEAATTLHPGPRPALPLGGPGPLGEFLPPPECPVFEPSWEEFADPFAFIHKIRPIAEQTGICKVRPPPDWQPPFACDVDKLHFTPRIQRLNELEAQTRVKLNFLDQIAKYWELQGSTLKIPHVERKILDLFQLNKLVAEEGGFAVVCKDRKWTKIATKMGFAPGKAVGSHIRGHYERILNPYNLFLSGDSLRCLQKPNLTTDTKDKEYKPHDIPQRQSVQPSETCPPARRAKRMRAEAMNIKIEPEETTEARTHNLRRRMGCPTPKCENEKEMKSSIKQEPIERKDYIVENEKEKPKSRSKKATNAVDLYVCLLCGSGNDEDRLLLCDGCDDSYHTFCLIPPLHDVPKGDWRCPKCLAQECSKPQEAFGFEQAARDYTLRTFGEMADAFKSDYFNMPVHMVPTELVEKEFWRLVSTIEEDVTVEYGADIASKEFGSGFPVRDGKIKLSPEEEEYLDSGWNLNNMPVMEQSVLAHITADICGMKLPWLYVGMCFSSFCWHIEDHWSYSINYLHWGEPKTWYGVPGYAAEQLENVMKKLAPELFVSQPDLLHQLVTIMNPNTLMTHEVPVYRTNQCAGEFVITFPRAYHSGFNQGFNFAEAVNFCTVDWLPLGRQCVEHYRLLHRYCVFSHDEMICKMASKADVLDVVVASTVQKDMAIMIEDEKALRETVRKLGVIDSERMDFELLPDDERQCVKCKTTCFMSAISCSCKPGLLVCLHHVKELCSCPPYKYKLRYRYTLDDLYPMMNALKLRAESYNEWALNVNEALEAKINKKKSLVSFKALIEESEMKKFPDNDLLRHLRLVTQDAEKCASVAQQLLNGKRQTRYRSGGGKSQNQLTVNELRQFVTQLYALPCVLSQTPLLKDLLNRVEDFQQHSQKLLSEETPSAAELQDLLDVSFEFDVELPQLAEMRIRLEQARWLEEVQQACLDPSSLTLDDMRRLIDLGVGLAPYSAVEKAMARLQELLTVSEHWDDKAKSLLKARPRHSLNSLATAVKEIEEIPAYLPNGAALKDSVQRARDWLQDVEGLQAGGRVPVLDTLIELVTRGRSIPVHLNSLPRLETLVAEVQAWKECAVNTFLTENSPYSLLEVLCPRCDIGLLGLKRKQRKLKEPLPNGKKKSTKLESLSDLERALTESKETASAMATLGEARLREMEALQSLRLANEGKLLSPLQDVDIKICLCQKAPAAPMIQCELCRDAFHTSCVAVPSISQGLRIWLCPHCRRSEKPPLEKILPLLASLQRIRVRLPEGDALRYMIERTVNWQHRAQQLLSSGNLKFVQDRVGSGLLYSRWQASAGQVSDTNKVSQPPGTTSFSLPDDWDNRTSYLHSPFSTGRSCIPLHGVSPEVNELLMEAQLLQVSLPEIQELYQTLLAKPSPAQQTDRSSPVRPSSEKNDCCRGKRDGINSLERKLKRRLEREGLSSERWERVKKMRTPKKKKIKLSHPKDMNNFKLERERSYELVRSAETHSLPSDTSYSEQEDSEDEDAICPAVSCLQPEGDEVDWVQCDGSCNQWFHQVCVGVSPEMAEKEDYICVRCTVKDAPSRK
Chain of UniProt Q9BUE6 (Q9BUE6 whole entry, looked up): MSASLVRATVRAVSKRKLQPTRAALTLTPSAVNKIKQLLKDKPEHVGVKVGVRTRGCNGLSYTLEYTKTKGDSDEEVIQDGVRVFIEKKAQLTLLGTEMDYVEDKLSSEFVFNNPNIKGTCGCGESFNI

log2 fold change, inactive:
GLYR1 (UniProt Q49A26) 0.011, HMGCS1 (UniProt Q01581) 0.014, GSTM4 (UniProt Q03013) 0.009, KARS1 (UniProt Q15046) 0.024, GTF2H4 (UniProt Q92759) 0.028, HAUS7 isoform 2 (UniProt Q99871) -0.021, GSE1 (UniProt Q14687) 0.007, INTS10 (UniProt Q9NVR2) -0.021, GMDS (UniProt O60547) -0.023, HDHD5 (UniProt Q9BXW7) 0.01, GLUD2 (UniProt P49448) -0.031, ILKAP (UniProt Q9H0C8) 0.002, HSPA14 (UniProt Q0VDF9) 0.013, GLUL (UniProt P15104) 0.021, GSK3A (UniProt P49840) 0.026, GRK6 isoform 2 (UniProt P43250) -0.032, GRK2 (UniProt P25098) 0.003, KDM5C (UniProt P41229) -0.001, ILK (UniProt Q13418) 0.016, HLTF (UniProt Q14527) 0.028, INTS7 (UniProt Q9NVH2) 0.028, ICAM2 (UniProt P13598) -0.017, HSP90AA4P (UniProt Q58FG1) -0.076, HMGB2 (UniProt P26583) 0.018, HDAC3 (UniProt O15379) 0.001, GTF3C5 isoform 3 (UniProt Q9Y5Q8) 0.051, ISY1 isoform 1 (UniProt Q9ULR0) -0.012, HEATR6 (UniProt Q6AI08) 0.073, H4C1 (UniProt P62805) 0.079, ILRUN (UniProt Q9H6K1) -0.059, ISCA1 isoform 2 (UniProt Q9BUE6) -0.051, KDM5B isoform 2 (UniProt Q9UGL1) -0.059, INTS3 (UniProt Q68E01) -0.083, GSTCD (UniProt Q8NEC7) 0.011, HSPB1 (UniProt P04792) 0.01, INPPL1 (UniProt O15357) 0.095
